D1 PAM: human D1 dopamine receptor positive modulation | potentiation, % at 10 µM | P21728 | HEK293 TREx D1 cells, calcium flux, dopamine EC20 potentiation | 360,000 compounds, 0.036% hits; in the data active = potentiation above about 30%; note: 0% is about no effect
D1 ag: activates the human D1 dopamine receptor; P21728; activation, % at 2 µM; AID 504660; 360,000 compounds, 1% hits; HEK293 T-REx D1 cells, calcium flux, agonist mode; in the data active = activation above about 30%; note: 0% is about no effect
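Tetracycline-induced HEK293 TREx D1 cells, force-coupled to calcium signalling, were dye-loaded with a no-wash calcium kit. Compound was pin-added after a 10 s baseline. Fluorescence was read kinetically at 1 cycle/s for 180 s, with calcium rises flagged as agonism.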
DRD3 antagonist: D3 dopamine receptor (human) antagonism | max response, negative = inhibition, % | 360,000 compounds, 2.5% hits | AID 652054 | D3R cells, DiscoveRx beta-arrestin luminescence, antagonist mode; active compounds read low; in the data active = max response below about -50%; inconclusive = no clear call, values can overlap the other calls; note: % is set by controls: 0 for no effect and ±100 for the full control effect
Target sequence (P35462 whole entry, looked up): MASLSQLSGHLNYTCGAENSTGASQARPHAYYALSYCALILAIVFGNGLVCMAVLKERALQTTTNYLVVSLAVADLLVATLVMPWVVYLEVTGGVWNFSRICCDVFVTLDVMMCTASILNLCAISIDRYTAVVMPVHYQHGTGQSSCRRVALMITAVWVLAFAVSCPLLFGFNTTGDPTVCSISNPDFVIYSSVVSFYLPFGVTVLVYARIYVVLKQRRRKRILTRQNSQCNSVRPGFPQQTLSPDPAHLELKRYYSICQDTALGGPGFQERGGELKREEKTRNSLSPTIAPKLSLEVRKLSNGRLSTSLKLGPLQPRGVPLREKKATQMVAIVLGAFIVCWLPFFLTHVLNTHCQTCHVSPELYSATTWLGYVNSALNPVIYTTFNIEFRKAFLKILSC
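Cells plated overnight at 1500 cells/well, then exposed to library compounds with dopamine controls for 90 minutes at 37 degrees C. DiscoveRx reagent added for 30–60 minutes at room temperature; luminescence read, quantitative HTS format.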
D1 antag: blocks dopamine activation of the human D1 receptor. activity change, negative = inhibition, % at 10 µM. HEK293 TREx D1 cells, calcium flux, dopamine EC80; active compounds read low. AID 504652. 360,000 compounds, 3.2% hits; in the data active = activity change below about -30%; note: % is set by controls: 0 for no effect and ±100 for the full control effect
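Kinetic fluorescence of a calcium dye serves as the read-out. D1-expressing Hek293 Trex cells, induced overnight at 30 C, are exposed to compound for 180 s before an EC80 dopamine addition, then read 180 s further.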
DRD3 agonist: D3 dopamine receptor (human) agonism; max activation, %; 410,000 compounds, 0.58% hits; D3R DiscoveRx beta-arrestin cells, luminescence, 90 min; P35462; in the data active = max activation above about 30%; note: 0% is about no effect
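Agonist mode: compounds and dopamine controls were applied to plated cells for 90 min at 37 degrees C after an overnight attachment at 1500 cells/well. Luminescent read-out followed 30 - 60 minutes at room temperature with DiscoveRx detection reagent.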
* hit, by the source's call. Rows were chosen to be rich in hits. Some 6% of all compounds tested hit in one or more screens of this group.

`COc1cccc(NC(=O)NCc2ccccc2F)c1` gave D1 PAM -1, D1 ag 3, DRD3 antagonist 10, D1 antag -9 and DRD3 agonist 1.
Screening COc1ccc(C(CNC(=O)COc2ccc(Br)cc2F)N2CCCC2)cc1 (stereo not drawn) returned D1 PAM -6, D1 ag 6, DRD3 antagonist -76*, D1 antag 16 and DRD3 agonist -36.
CCCNC(=O)c1cc(C2CCCCN2C(=O)OCC(C)C)on1 (stereo not drawn) was read as DRD3 antagonist -11 and DRD3 agonist -3.
Screening Clc1ccc(-c2nc(Cc3ccccc3)no2)cc1 returned D1 PAM 5, D1 ag 5, DRD3 antagonist -17, D1 antag 1 and DRD3 agonist -8.
Screening O=C(Nc1ccc(Cl)cc1)c1ccc(OCC2CCCO2)cc1 (stereo not drawn) returned D1 PAM -4, D1 ag 4, DRD3 antagonist 11, D1 antag -66* and DRD3 agonist -7.
`Cc1ccc(S(=O)(=O)N2CCN(C(=O)CN3CCCSc4ccccc43)CC2)cc1` gave D1 PAM 2, D1 ag -1, DRD3 antagonist -55*, D1 antag -14 and DRD3 agonist -12.
O=C(c1nnsc1S(=O)c1ccc(Cl)cc1)N1CCOCC1 (stereo not drawn) was read as D1 PAM 8, D1 ag 5, DRD3 antagonist -51*, D1 antag 18 and DRD3 agonist -13.
Cc1ccc(C(=O)c2cc([N+](=O)[O-])ccc2N2CCCCC2)c(C)c1 was read as D1 PAM -9, D1 ag 1, DRD3 antagonist -56*, D1 antag -6 and DRD3 agonist -11.
`O=C(CCCn1c(=S)[nH]c2cc3c(cc2c1=O)OCO3)N1CCN(c2ccc(F)cc2)CC1` gave D1 PAM -2, D1 ag 2, DRD3 antagonist 51, D1 antag -16 and DRD3 agonist 36*.
Cc1cc(C(=O)N/N=C/c2cccc(OC(=O)c3cccc(Br)c3)c2)n[nH]1 was read as D1 PAM 0, D1 ag 2, DRD3 antagonist 1, D1 antag 8 and DRD3 agonist -12.
`CCCCCCCCN1C(=O)[C@H](CC(=O)NCCC(C)C)C[C@@]2(C(=O)OC)CCCCC=C12` gave DRD3 antagonist 2 and DRD3 agonist -10.
Screening CC(C)(C)OC(=O)NCCc1nnc(S(=O)(=O)Cc2ccc(Cl)cc2Cl)o1 returned D1 PAM -9, D1 ag 6, DRD3 antagonist -71*, D1 antag -1 and DRD3 agonist -15.
For CCC(=O)N1CCN=C1SCc1ccccc1 the results were D1 ag 2, DRD3 antagonist 0, D1 antag 8 and DRD3 agonist 3.
O=[N+]([O-])c1ccc(S(=O)(=O)NCC(c2ccco2)N2CCc3ccccc3C2)cc1 (stereo not drawn) was read as D1 PAM -3, D1 ag 2, DRD3 antagonist -57*, D1 antag -10 and DRD3 agonist -4.
CCOC(=O)c1ccc2c(c1)N(Cc1cccc(C(F)(F)F)c1)C(=O)c1ccccc1S2(=O)=O was read as D1 PAM -1, D1 ag 9, D1 antag -51* and DRD3 agonist 8.
`O=C(O)[C@H]1/C(=C/CO)O[C@@H]2CC(=O)N21` gave DRD3 agonist 4.
CC(C)(C)CNC(=O)c1ccc2c(c1)S(=O)(=O)c1cc(Cl)ccc1C2=O was read as D1 PAM 5, D1 ag 3, DRD3 antagonist 15, D1 antag -33* and DRD3 agonist 21.
For COc1ccc(N2C(=O)C(Cl)=C(Oc3cccc(OC)c3)C2=O)cc1 the results were D1 PAM -6, D1 ag 0, DRD3 antagonist -58*, D1 antag -9 and DRD3 agonist -18.
For Cc1ccc2nc(N(Cc3cccnc3)C(=O)C3COc4ccccc4O3)sc2c1 (stereo not drawn) the results were D1 PAM -1, D1 ag 2 and DRD3 agonist 0.
Cc1[nH]n(-c2ccccc2)c(=O)c1N=Nc1ccc(C(=O)O)cc1 was read as D1 PAM -2, D1 ag 2, DRD3 antagonist -10, D1 antag 5 and DRD3 agonist -4.
Cc1ccc(C(c2nnnn2C(C)(C)C)N2CCC(C)CC2)cc1 (stereo not drawn) was read as D1 PAM -3, D1 ag 1, DRD3 antagonist -52*, D1 antag 4 and DRD3 agonist -3.
For CC1=NN(C(=O)c2ccccc2-n2cccc2)C(O)(C(F)(F)F)C1 (stereo not drawn) the results were D1 PAM -6, D1 ag 1, DRD3 antagonist -16, D1 antag -50* and DRD3 agonist -9.
Screening O=S1(=O)N[C@@H](Cc2ccccc2)COc2cccc(N3CCSCC3)c21 returned DRD3 antagonist -17 and DRD3 agonist 3.
`CC(NC(=S)Nc1ccc(OC(F)F)c(Cl)c1)C(C)(C)C` (stereo not drawn) gave D1 PAM -14, D1 ag 20, DRD3 antagonist 9, D1 antag -88* and DRD3 agonist -11.
`CCc1nnc(NC(=O)C2CSC3(C)CCC(=O)N23)s1` (stereo not drawn) gave D1 PAM -2, D1 ag 0, DRD3 antagonist 12, D1 antag 3 and DRD3 agonist 0.
COc1cccc(C(NC(=O)C2CCN(CCCOc3ccccc3)CC2)c2ccccn2)c1 (stereo not drawn) was read as DRD3 antagonist -89* and DRD3 agonist -21.
Screening CCN(CC)c1ccc(C(=O)O)cc1 returned D1 PAM 5, D1 ag 4, DRD3 antagonist 8, D1 antag -6 and DRD3 agonist 1.
For CCc1noc(C)c1C(=O)Oc1ccc(N(C)S(=O)(=O)c2ccc(C)cc2)cc1 the results were D1 PAM 0, D1 ag 18, DRD3 antagonist 38, D1 antag -7 and DRD3 agonist 17.
O=C(N/N=C/c1ccc[nH]1)c1sc2ccccc2c1Cl was read as D1 PAM -1, D1 ag 4, DRD3 antagonist -65*, D1 antag -5 and DRD3 agonist -30.
O=C(Cc1ccccc1)NC1CC(=O)N(c2ccc3c(c2)OCCO3)C1 (stereo not drawn) was read as D1 PAM -5, D1 ag -2 and DRD3 agonist 5.
Screening COc1ccc(NS(=O)(=O)c2cc(N/C(=N\S(=O)(=O)c3ccccc3)c3ccc(F)cc3)ccc2Cl)cc1 returned D1 PAM 0, D1 ag 8, DRD3 antagonist -3, D1 antag -38* and DRD3 agonist -4.
For COc1ccc([N+](=O)[O-])cc1NC(=S)NC(NC(=O)Cc1ccc(OC)c(OC)c1)C(Cl)(Cl)Cl (stereo not drawn) the results were D1 PAM -2, D1 ag 0, DRD3 antagonist -93*, D1 antag -1 and DRD3 agonist -12.

Compound activity deposited in PubChem BioAssay by National Center for Advancing Translational Sciences (NCATS).
